The panel holds about 79,000 compounds, 15% with a hit somewhere; the sample as a whole holds those more often. The source made the active and inactive calls. No stated cut-off is given here; in the data, active means growth inhibition above about 70%; inactive means the rest.
Tests used:
[1] = NCI Yeast Anticancer Drug Screen. Data for the rad52 strain (AID 147);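 further: 0% = growth of vehicle-treated control cultures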; details: S. cerevisiae rad52 mutant growth inhibition, hits give high values
Procedure, shortened: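 Here a repair-compromised yeast strain receives each compound; its growth is then quantified and normalised to vehicle-only controls.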

[2] = NCI Yeast Anticancer Drug Screen. Data for the wt1 strain (AID 149);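 further: 0% = growth of vehicle-treated wt1 cultures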; details: S. cerevisiae wt1 strain (SPY 50644) growth inhibition, hits give high values
Procedure, shortened: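 Measured: growth of wt1 yeast under compound versus vehicle treatment, reported as inhibition.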

[3] = NCI Yeast Anticancer Drug Screen. Data for the rad50EPP+ strain (AID 151);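 further: 0% = growth of vehicle-treated control cultures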; details: S. cerevisiae rad50 mutant strain, hits give high values
Procedure, shortened: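 Read-out is yeast growth inhibition relative to vehicle; cells used were the rad50EPP+ strain.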

[4] = NCI Yeast Anticancer Drug Screen. Data for the mgt1 strain (AID 153); details: S. cerevisiae mgt1 mutant growth inhibition, hits give high values
Procedure, shortened: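 Measured: inhibition of mgt1 yeast growth by compound, normalized to vehicle-treated cultures.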

[5] = NCI Yeast Anticancer Drug Screen. Data for the rad50 strain (AID 155);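 further: 0% = growth of vehicle-only cultures of the same strain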; details: S. cerevisiae rad50 strain growth inhibition, hits give high values
Procedure, shortened: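 Growth of the mutant yeast was measured after compound exposure and referenced to vehicle-treated cultures.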

[6] = NCI Yeast Anticancer Drug Screen. Data for the mec2-1 strain (AID 157); details: S. cerevisiae mec2-1 strain, hits give high values
Procedure, shortened: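 Using mec2-1 yeast: add compound, measure growth, express inhibition versus vehicle-treated cultures.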

[7] = NCI Yeast Anticancer Drug Screen. Data for the rad14 strain (AID 159);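 further: 0% = growth of vehicle-treated control cultures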; details: S. cerevisiae rad14 strain growth inhibition, hits give high values
Procedure, shortened: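 Here, inhibition of yeast growth was measured after compound exposure, using a strain with a genetic defect in DNA damage repair and vehicle-treated cultures as the reference.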

[8] = NCI Yeast Anticancer Drug Screen. Data for the sgs1 mgt1 strain (AID 161);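 further: 0% = growth of cultures given vehicle only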; details: S. cerevisiae sgs1 mgt1 strain, hits give high values
Procedure, shortened: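 Growth of a repair-deficient yeast mutant was monitored after compound treatment and expressed as inhibition relative to vehicle-treated cultures.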

[9] = NCI Yeast Anticancer Drug Screen. Data for the CLN2oe strain (AID 163);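 further: 0% = growth of vehicle-only control cultures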; details: S. cerevisiae CLN2oe strain, hits give high values
Procedure, shortened: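 Whole-cell yeast growth assay. A strain engineered for altered cell-cycle control received compound, and inhibition relative to vehicle-treated cultures was recorded.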

[10] = NCI Yeast Anticancer Drug Screen. Data for the cln2 rad14 strain (AID 165);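 further: 0% = growth equal to vehicle treated cultures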; details: S. cerevisiae cln2 rad14 strain, hits give high values
Procedure, shortened: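 Yeast strain cln2 rad14, bearing defects in cell cycle control and DNA repair, serves as the test system; values reflect growth inhibition compared with vehicle.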

[11] = NCI Yeast Anticancer Drug Screen. Data for the bub3 strain (AID 167); details: S. cerevisiae bub3 mutant strain, hits give high values
Procedure, shortened: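 Whole-cell yeast assay. The mutant strain was incubated with compounds, and growth inhibition was determined by comparison with vehicle-treated cells.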

[12] = NCI Yeast Anticancer Drug Screen. Data for the wt2 strain (AID 169);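 further: 0% = growth of vehicle-treated yeast cultures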; details: S. cerevisiae wt2 strain growth inhibition, hits give high values
Procedure, shortened: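 Treated yeast vs. vehicle-treated yeast: growth inhibition determined.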

[13] = NCI Yeast Anticancer Drug Screen. Data for the mlh1 strain (AID 171);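 further: 0% = growth of vehicle-treated control cultures of the same strain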; details: S. cerevisiae mlh1 strain growth inhibition, hits give high values
Procedure, shortened: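 A yeast strain with a defined genetic lesion serves as the test organism. Cultures receive compound or vehicle, and growth is measured.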

[14] = NCI Yeast Anticancer Drug Screen. Data for the sgs1 strain (AID 173);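 further: 0% = growth of vehicle-only control cultures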; details: S. cerevisiae sgs1 mutant, hits give high values
Procedure, shortened: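 A genetically defined yeast mutant is incubated with the test compound, and its growth is compared to that of the same strain given vehicle.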

[15] = NCI Yeast Anticancer Drug Screen. Data for the mlh1 rad18 strain (AID 175); details: S. cerevisiae mlh1 rad18 strain growth inhibition, hits give high values
Procedure, shortened: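 Steps: expose repair-defective yeast to compound; measure growth; express inhibition against vehicle-treated controls.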

[16] = NCI Yeast Anticancer Drug Screen. Data for the rad18 strain (AID 177); details: S. cerevisiae rad18 mutant growth inhibition, hits give high values
Procedure, shortened: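 Measured value is growth inhibition of a yeast strain bearing a DNA repair alteration, referenced to vehicle-treated cells.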

[17] = at 5.0 µM (retest, dose inferred, filed as 0.5)
[18] = at 50.0 µM (retest, dose inferred, filed as 5.0)

Measured: growth inhibition

OC1(c2ccccc2)CSC2=Nc3ccccc3C3CCN1N23 (stereo not drawn)
active: [1]; at 100.0 µM 91% | [2]; at 100.0 µM 95% | [4]; at 100.0 µM 94% | [5]; at 100.0 µM 92% | [6]; at 100.0 µM 93% | [7]; at 100.0 µM 94% | [8]; at 50.0 µM 80.2% | [9]; at 100.0 µM 93% | [11]; at 50.0 µM 73.7% | [11]; at 100.0 µM 91% | [12]; at 100.0 µM 94% | [13]; at 100.0 µM 93% | [14]; at 100.0 µM 94% | [15]; [18] 78% | [15]; at 50.0 µM 80.7% | [16]; at 100.0 µM 92%
inactive: [1]; at 1.2 µM -41% | [1]; at 3.7 µM -50% | [1]; at 11.0 µM -45% | [1]; at 33.0 µM -29% | [2]; at 1.2 µM -82% | [2]; at 3.7 µM -83% | [2]; at 11.0 µM -89% | [2]; at 33.0 µM -33% | [3]; at 1.2 µM -29% | [3]; at 3.7 µM -40% | [3]; at 11.0 µM -47% | [3]; at 33.0 µM -22% | [3]; at 100.0 µM 66% | [4]; at 1.2 µM -45% | [4]; at 3.7 µM -43% | [4]; at 11.0 µM -38% | [4]; at 33.0 µM 57% | [5]; at 1.2 µM -66% | [5]; at 3.7 µM -75% | [5]; [17] 24% | [5]; at 11.0 µM -61% | [5]; at 33.0 µM -20% | [5]; [18] 47% | [5]; at 50.0 µM 51.5% | [6]; at 1.2 µM -86% | [6]; at 3.7 µM -71% | [6]; [17] 12% | [6]; at 11.0 µM -91% | [6]; at 33.0 µM -21% | [6]; [18] 40% | [6]; at 50.0 µM 43.7% | [7]; at 1.2 µM -51% | [7]; at 3.7 µM -32% | [7]; at 11.0 µM -36% | [7]; at 33.0 µM 13% | [8]; [17] 27% | [8]; [18] 51% | [9]; at 1.2 µM -23% | [9]; at 3.7 µM -16% | [9]; at 11.0 µM -46% | [9]; at 33.0 µM 2% | [10]; [17] 25% | [10]; [18] 40% | [10]; at 50.0 µM 16.4% | [11]; at 1.2 µM -56% | [11]; at 3.7 µM -54% | [11]; [17] 19% | [11]; at 11.0 µM -43% | [11]; at 33.0 µM 58% | [11]; [18] 11% | [12]; at 1.2 µM -47% | [12]; at 3.7 µM -39% | [12]; at 11.0 µM -34% | [12]; at 33.0 µM -1% | [13]; at 1.2 µM -81% | [13]; at 3.7 µM -100% | [13]; at 11.0 µM -63% | [13]; at 33.0 µM 58% | [14]; at 1.2 µM -23% | [14]; at 3.7 µM -55% | [14]; at 11.0 µM -42% | [14]; at 33.0 µM 18% | [15]; [17] 23% | [16]; at 1.2 µM -65% | [16]; at 3.7 µM -55% | [16]; at 11.0 µM -70% | [16]; at 33.0 µM -21%
